The source made the active and inactive calls.
What was measured:
[1] = binders of probe aFSTL3 on microarray, primary screen, stem cell growth factor project, biochemical, small-molecule microarray, fluorescence 635/667 (AID 1064); details: higher = more signal;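 note: measures binding of the biotinylated anti-FSTL3 antibody to printed compounds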
[2] = binders from COS7 lysate, DM2A8 probe, primary screen, torsin A project, cell lysate, small-molecule microarray, fluorescence 635/667 (AID 1065); details: higher = more signal, COS7 lysate expressing mutant human TOR1A
[3] = binders of probe aFGF2 on microarray, primary screen, stem cell growth factor project, biochemical, small-molecule microarray, fluorescence 635/667 (AID 1067); details: higher = more signal;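 note: measures binding of biotinylated aFGF2 protein to printed compounds on slides; z-score merges feature fluorescence and signal-to-noise across triplicate slides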
[4] = binders of probe aFGF10 on microarray, primary screen, stem cell growth factor project, biochemical, small-molecule microarray, fluorescence 635/667 (AID 1071); details: higher = more signal;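 note: score merges 667 nm spot intensity and signal to noise from triplicate slides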
[5] = target: Neurogenic locus notch homolog protein 2 (Homo sapiens) (UniProt Q04721); assay: Notch2 binders on small-molecule microarrays, primary screen, biochemical, small-molecule microarray, 635 nm fluorescence, stem cell growth factors (AID 1073); details: Notch2 binding, higher = more signal
[6] = target: Pro-neuregulin-1, membrane-bound isoform (Homo sapiens) (UniProt Q02297); assay: NRG1 binders on small-molecule microarrays, primary screen, psychiatric disease protein project, biochemical, small-molecule microarray, fluorescence 635/667 (AID 1075); details: NRG1 binding, 635 nm fluorescence, higher = more signal;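 note: score combines 667 nm spot fluorescence with signal to noise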
Pro-neuregulin-1, membrane-bound isoform (Homo sapiens), sequence (Q02297 whole entry, looked up, the tested form may be a part, canonical isoform): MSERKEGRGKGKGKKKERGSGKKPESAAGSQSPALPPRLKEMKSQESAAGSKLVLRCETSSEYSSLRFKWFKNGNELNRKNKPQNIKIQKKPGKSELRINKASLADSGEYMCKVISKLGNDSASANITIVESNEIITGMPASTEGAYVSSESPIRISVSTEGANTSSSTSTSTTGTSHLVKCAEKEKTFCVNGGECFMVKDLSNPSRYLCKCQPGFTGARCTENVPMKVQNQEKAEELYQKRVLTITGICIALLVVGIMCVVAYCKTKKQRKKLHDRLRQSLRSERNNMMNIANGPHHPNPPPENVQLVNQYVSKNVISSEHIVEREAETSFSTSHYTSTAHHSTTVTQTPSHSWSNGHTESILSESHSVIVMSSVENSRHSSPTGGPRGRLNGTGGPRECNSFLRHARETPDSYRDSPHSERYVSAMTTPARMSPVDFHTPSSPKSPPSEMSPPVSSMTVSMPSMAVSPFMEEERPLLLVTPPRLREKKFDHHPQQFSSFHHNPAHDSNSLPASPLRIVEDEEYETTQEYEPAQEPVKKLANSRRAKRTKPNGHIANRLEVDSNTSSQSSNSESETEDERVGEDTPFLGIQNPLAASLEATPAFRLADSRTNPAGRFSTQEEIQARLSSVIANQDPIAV

[7] = tested on: Neuregulin-1 EGF-like domain; assay: binders of neuregulin-1 EGF-like domain, primary screen, biochemical, small-molecule microarray, 635 nm fluorescence (AID 1081); details: small-molecule microarray binding, higher = more signal;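 note: binding of the protein to compounds printed on small-molecule microarray slides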
[8] = FRG1 promoter luciferase signal modulators, primary screen, FRG1 inhibition for FSHD, cell-based, C2C12 myotubes, firefly/Renilla luciferase, luminescence (AID 1084); details: higher = more signal, called active from +8 up or from −8 down
[9] = binders of probe aFST on microarray, primary screen, stem cell growth factor project, biochemical, small-molecule microarray, fluorescence 635/667 (AID 1086); details: higher = more signal;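 note: score merges 667 nm fluorescence with signal-to-noise of each printed compound spot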
[10] = binders of probe aHhip on microarray, primary screen, stem cell growth factor project, biochemical, small-molecule microarray, fluorescence 635/667 (AID 1087); details: higher = more signal;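 note: score merges spot fluorescence at 667nm with spot signal to noise ratio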
[11] = tested on: PRMT1 (protein arginine N-methyltransferase 1); assay: PRMT1 binders on small-molecule microarrays, primary screen, biochemical, small-molecule microarray, 635 nm fluorescence (AID 1088); details: small-molecule microarray binding, higher = more signal;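 note: binding of Prmt1 protein to compounds spotted on small-molecule microarray slides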
[12] = yeast growth modulation, basal conditions, primary screen, YJM789 clinical isolate, OD600, 24 h (AID 1089);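 note: growth of clinical yeast isolate S. cerevisiae YJM 789 seeded 1000 cells per well; test concentration not given here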; details: S. cerevisiae YJM789 growth, higher = more signal, called active from +8 up or from −8 down
[13] = fission yeast growth modulation, primary screen, strain 972, OD600, 24 h, no modulator (AID 1090);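 note: basal condition with compound alone and no growth modifier present; test concentration not given here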; details: S. pombe 972 growth, higher = more signal, called active from +8 up or from −8 down
[14] = S. cerevisiae growth modulation with rapamycin, primary screen, strain BY4716, OD600, 96 h (AID 1091); details: higher = more signal, called active from +8 up or from −8 down; note: test concentration not given here
[15] = target: Torsin-1A-interacting protein 2 (Homo sapiens) (UniProt Q8NFQ8); assay: LULL1 binders on small-molecule microarray, primary screen, cell lysate, human LULL1 lysate, 635/667 nm fluorescence (AID 1092); details: hLULL1 lysate binding, 635 nm fluorescence, higher = more signal;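 note: probe is lysate of COS7 cells overexpressing human LULL1; score merges per-feature 667 nm fluorescence with signal-to-noise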
Torsin-1A-interacting protein 2 (Homo sapiens), sequence (Q8NFQ8 whole entry, looked up): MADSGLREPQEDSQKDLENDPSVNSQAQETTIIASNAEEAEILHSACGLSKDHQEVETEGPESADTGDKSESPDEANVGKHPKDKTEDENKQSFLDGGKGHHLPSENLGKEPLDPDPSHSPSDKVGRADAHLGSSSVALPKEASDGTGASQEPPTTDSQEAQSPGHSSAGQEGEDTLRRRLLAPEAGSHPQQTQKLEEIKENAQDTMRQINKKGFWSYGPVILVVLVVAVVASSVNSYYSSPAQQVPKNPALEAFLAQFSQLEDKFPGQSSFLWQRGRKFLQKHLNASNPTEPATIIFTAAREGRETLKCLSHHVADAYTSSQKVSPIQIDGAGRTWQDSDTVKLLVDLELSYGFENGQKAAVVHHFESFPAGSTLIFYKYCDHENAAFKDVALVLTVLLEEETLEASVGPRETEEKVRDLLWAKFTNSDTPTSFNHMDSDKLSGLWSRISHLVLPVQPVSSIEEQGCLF

[16] = E. coli growth modulation, two-sided OD650, primary screen, E. coli filamentation project, strain DRC41, 24 h (AID 1093); details: OD650, 24 h, higher = more signal, called active from +8 up or from −8 down;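 note: MC1000 strain lacking acrAB efflux and sulA so SOS filamentation is blocked; test concentration not given here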
[17] = small-molecule microarray binders of probe aLefty2, primary screen, biochemical, biotinylated probe, 635/667 nm fluorescence (AID 1094); details: higher = more signal;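 note: score merges spot fluorescence near 667 nm with spot signal-to-noise ratio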
[18] = tested on: Noggin (protein binding on small-molecule microarray); assay: Noggin binders on small-molecule microarray, primary screen, biochemical, 635/667 nm fluorescence (AID 1095); details: 635 nm fluorescence, higher = more signal;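 note: score merges 667 nm feature fluorescence with signal to noise over triplicate slides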
[19] = target: Neurogenic locus notch homolog protein 3 (Homo sapiens) (UniProt Q9UM47); assay: NOTCH3 binders on small-molecule microarray, primary screen, biochemical, 635/667 nm fluorescence (AID 1096); details: NOTCH3 binding, 635 nm fluorescence, higher = more signal
Neurogenic locus notch homolog protein 3 (Homo sapiens), sequence (Q9UM47 whole entry, looked up): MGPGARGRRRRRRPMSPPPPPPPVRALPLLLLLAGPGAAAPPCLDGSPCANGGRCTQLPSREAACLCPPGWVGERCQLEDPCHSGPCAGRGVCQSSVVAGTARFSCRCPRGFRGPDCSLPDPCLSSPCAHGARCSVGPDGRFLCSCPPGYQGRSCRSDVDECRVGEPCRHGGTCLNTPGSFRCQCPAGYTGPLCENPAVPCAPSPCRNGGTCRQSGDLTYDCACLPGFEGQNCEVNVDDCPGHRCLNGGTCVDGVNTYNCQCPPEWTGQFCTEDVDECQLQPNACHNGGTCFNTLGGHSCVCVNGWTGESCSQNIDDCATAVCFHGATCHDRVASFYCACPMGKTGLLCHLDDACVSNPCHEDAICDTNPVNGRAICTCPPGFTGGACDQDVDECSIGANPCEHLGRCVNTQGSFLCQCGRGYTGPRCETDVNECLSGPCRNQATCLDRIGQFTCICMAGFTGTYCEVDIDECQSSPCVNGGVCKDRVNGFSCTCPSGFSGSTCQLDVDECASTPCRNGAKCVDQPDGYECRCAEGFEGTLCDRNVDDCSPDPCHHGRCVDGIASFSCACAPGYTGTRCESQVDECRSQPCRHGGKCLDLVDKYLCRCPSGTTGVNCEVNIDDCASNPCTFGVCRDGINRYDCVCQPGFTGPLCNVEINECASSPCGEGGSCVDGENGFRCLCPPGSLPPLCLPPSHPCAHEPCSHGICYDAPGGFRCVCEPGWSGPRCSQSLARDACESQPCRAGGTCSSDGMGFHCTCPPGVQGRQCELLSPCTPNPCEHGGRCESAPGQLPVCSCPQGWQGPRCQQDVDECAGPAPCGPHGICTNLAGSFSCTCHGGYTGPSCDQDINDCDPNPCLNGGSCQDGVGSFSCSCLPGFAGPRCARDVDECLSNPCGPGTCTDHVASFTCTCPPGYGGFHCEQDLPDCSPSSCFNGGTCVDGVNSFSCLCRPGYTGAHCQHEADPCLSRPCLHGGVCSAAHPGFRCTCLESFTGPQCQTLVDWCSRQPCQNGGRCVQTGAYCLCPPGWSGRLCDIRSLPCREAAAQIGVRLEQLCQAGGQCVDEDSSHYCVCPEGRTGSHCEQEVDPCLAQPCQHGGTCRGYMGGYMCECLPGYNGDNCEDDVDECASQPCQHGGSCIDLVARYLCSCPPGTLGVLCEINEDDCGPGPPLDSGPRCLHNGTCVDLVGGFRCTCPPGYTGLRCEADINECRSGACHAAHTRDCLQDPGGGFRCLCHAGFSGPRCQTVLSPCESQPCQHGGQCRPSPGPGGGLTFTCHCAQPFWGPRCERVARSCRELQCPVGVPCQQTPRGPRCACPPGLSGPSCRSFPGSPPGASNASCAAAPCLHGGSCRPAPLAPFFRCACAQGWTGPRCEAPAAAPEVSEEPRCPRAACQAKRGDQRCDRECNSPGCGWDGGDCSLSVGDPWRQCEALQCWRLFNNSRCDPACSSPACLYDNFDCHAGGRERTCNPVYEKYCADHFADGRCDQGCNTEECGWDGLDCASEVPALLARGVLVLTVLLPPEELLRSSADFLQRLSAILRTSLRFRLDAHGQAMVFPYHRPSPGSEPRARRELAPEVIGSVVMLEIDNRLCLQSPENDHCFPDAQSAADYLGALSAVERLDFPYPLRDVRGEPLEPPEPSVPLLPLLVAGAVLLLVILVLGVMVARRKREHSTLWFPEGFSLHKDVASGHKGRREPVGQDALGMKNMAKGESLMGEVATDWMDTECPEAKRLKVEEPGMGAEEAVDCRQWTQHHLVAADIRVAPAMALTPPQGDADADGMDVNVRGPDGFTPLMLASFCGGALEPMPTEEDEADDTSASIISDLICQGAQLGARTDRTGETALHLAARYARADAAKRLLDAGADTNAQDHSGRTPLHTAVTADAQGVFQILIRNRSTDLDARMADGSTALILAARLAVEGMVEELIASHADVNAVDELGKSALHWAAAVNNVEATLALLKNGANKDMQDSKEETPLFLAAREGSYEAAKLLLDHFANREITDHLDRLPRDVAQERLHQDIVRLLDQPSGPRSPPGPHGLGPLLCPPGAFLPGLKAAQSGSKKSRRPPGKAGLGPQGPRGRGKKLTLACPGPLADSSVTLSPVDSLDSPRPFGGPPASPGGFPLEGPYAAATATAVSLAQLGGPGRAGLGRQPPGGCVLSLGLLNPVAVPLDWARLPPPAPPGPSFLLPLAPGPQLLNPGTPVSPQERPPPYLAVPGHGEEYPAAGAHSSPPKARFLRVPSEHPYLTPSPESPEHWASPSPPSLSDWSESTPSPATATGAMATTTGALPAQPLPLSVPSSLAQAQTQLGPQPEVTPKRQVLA

[20] = small-molecule microarray binders of probe aEGFR, primary screen, biochemical, biotinylated probe, 635/667 nm fluorescence (AID 1097); details: higher = more signal;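 note: probe is a biotinylated anti-EGFR antibody binding compounds printed on slides; score combines fluorescence near 667 nm and signal to noise of each spot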

Row | SMILES | composite z-score [1] | composite z-score [2] | composite z-score [3] | composite z-score [4] | composite z-score [5] | composite z-score [6] | composite z-score [7] | z-score [8] | composite z-score [9] | composite z-score [10] | composite z-score [11] | z-score [12] | z-score [13] | z-score [14] | composite z-score [15] | z-score [16] | composite z-score [17] | composite z-score [18] | composite z-score [19] | composite z-score [20]
1 | CCc1cccc(NC(=O)O[C@H]2[C@H](OC(=O)Nc3ccccc3)[C@H](OC(=O)Nc3ccccc3)[C@@H](OC)O[C@@H]2CO)c1 | -0.0949 | 0.0776 | 0.0457 | 1.2 | 1.19 | 1.7 | 1.25 | 2.16 (inactive) | 0.766 | -0.201 | 1.5 | 1.22 (inactive) | 1.72 (inactive) | 8.61 (active) | 3.48 | -0.728 (inactive) | 0.0166 | 0.349 | 1.08 | -0.0968
2 | COCC1C2CC[C@H]3C(OCc4ccc(OC)cc4)OC[C@]4(C)[C@H]3C2=C(CN4C(=O)OC(C)(C)C)[C@H](C)C1COC (stereo not given in full) | -0.163 | 0.0867 | 0.142 | 1.09 | 1.72 | 1.73 | 1.18 | -0.31 (inactive) | 0.993 | -0.164 | 1.57 | -1.23 (inactive) | -1.18 (inactive) | -0.444 (inactive) | 3.78 | -1.22 (inactive) | 0.0359 | 0.372 | 1.05 | -0.0656
3 | [N-]=[N+]=NCc1ccccc1[C@H]1OC(c2ccc(OCCCO)cc2)=N[C@@]1(Cc1ccccc1)C(=O)NCCN1CCOCC1 | -0.714 | 0.614 | -0.0627 | 1.09 | 1.49 | 1.34 | 1.23 | -0.731 (inactive) | 0.213 | -0.0994 | 1.53 | -1.07 (inactive) | -0.864 (inactive) | -0.31 (inactive) | 3.34 | 1.12 (inactive) | 0.443 | 0.52 | 1.09 | -0.0329
4 | O=C1C2C=CC(C(O)c3ccc4c(c3)OCO4)N(Nc3ccccc3)C2C(=O)N1c1ccccc1 (stereo not given) | 0.154 | -0.186 | 0.0917 | 0.847 | 1.55 | 1.46 | 1.09 | -0.545 (inactive) | 1.38 | -0.204 | 1.46 | -0.293 (inactive) | 0.292 (inactive) | 0.593 (inactive) | 3.05 | -0.784 (inactive) | 0.266 | -0.0526 | 1.1 | 0.11
5 | CCOC(=O)C1=CCC(c2ccccc2)N(S(=O)(=O)c2ccc([N+](=O)[O-])cc2)C1 (stereo not given) | -0.239 | -0.181 | -0.112 | 0.154 | 1.17 | -0.0979 | 0.549 | -0.877 (inactive) | 0.06 | 0.0505 | -0.411 | 0.687 (inactive) | 0.668 (inactive) | 1.25 (inactive) | 1.33 | -0.319 (inactive) | -0.0081 | -0.578 | 0.0968 | 0.0506

— PubChem BioAssay
